About 2,300 (0.77%) of roughly 300,000 compounds were called active. This excerpt belongs to a sample that is enriched for actives. A number with no mark means an inactive call.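 The calls were made as follows: active = more than half of replicate wells show activity change below -50%, luminescence cut by over half; inconclusive = some wells, but at most half, below -50%; inactive = no replicate well below -50%.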
Experiment: blocking HSF1-driven luciferase expression – cell-based, NIH3T3, luminescence, primary screen (AID 2098);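 also: luciferase reports HSF-1 transcriptional activity via heat shock element; 0% = median of DMSO wells and -100% = zero luminescence signal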
Conditions: NIH3T3-HGL HSE-luciferase, MG132-induced, luminescence 8 h; active compounds read low; screened at 7.5 µM (by protocol)

In order of falling activity change, negative = inhibition:
1. Oc1c(C(c2ccccn2)N2CCOCC2)ccc2cccnc12 (stereo not drawn)  39.3%
2. CCOC(=O)N1CCN(C(c2cccnc2)c2ccc3cccnc3c2O)CC1 (stereo not drawn)  26.3%
3. Cc1ccc(-c2csc(NC(=O)C3=COCCO3)n2)cc1C  14.3%
4. CCn1cc(CN2CCC(C(=O)Nc3cccc(-c4cccc(Cl)c4)c3)CC2)cn1  13.5%
5. Cc1cccc(CS(=O)(=O)c2ncc(Cl)c(C(=O)Nc3ccc(F)cc3)n2)c1  13.2%
6. COc1ccc(C(=O)O/N=C(\N)c2ccccn2)cc1[N+](=O)[O-]  12.7%
7. O=C(c1noc2c1CCCC2)N1CCc2ccccc2C1  12.4%
8. O=S(=O)(Nc1ccc(-c2ccc(N3CCOCC3)nn2)cc1)c1cc(Cl)ccc1Cl  11.6%
9. COc1ccc(-c2cn(-c3ccc(OC)cc3)c(=S)[nH]2)cc1  9.62%
10. O=C1[C@H]2[C@@H](c3ccc(Cl)cc3)N3C(=O)N(c4cccc(F)c4)C(=O)[C@@]3(Cc3ccccc3)[C@H]2C(=O)N1C1CCCCC1  8.08%
11. COc1ccc(NC(=O)CN(C)C(=O)Cc2coc3cc(C)c(C)cc23)cc1  7.31%
12. O=C(CN(c1cc(C(F)(F)F)ccc1Cl)S(=O)(=O)c1ccccc1)NCc1cccnc1  6.77%
13. C#CCNC(=O)[C@H](Cc1ccc(C(=O)c2ccccc2)cc1)NC(=O)OC(C)(C)C  5.42%
14. O=C(COC(=O)CCOc1ccccc1)Nc1cc(S(=O)(=O)N2CCCCC2)ccc1Cl  5.19%
15. CC(=O)c1c(C)[nH]c(C(=O)COC(=O)CCOc2ccc(C)cc2)c1C  5.07%
16. COc1ccc(Cl)cc1C=CC=NNC(=O)c1ccncc1  5.04%
17. Cc1ccc2nc(SCC(=O)Nc3cccc4ccccc34)nc(=O)n2c1  4.93%
18. COc1ccc(/C=N/NC(=O)c2ccccc2)cc1OS(=O)(=O)c1ccccc1  4.64%
19. COc1ccc(C(=O)N(Cc2ccccc2)c2ccc(C)cc2)cc1S(=O)(=O)N1CCOCC1  4.46%
20. CSc1nsc(NC(=O)Nc2ccccc2)n1  4.05%
21. COc1ccc(C2/C=C\CN(S(=O)(=O)c3cccs3)CC(=O)N2Cc2ccc(F)cc2)cc1 (stereo not drawn)  3.97%
22. CCSc1ncc(Cl)c(C(=O)Nc2cc(C)ccc2C)n1  3.48%
23. C=CCSc1nnc2c(n1)-c1cccc3cccc-2c13  3.46%
24. O=C1COc2ccc(S(=O)(=O)Nc3ccc(OC(F)(F)F)cc3)cc2N1  2.92%
25. CN(Cc1c(F)cccc1Cl)C(=O)CNC(=O)c1ccc2c(c1)OCO2  2.65%
26. S=c1[nH]c(-c2cccs2)cn1-c1ccccc1  2.33%
27. O=C(NCCc1ccco1)C(=O)NCCC1CCCCN1S(=O)(=O)c1ccccc1 (stereo not drawn)  1.49%
28. CCOC(=O)c1c(C)[nH]c(C(=O)OCC(=O)c2ccc(OC)cc2OC)c1C  1.38%
29. CCCCC(CC)CNC(=O)CCCCn1c(=O)[nH]c2ccsc2c1=O (stereo not drawn)  1.08%
30. CCC(C)N(C(=O)CSc1ncnc2c1cnn2-c1ccccc1)C1CCS(=O)(=O)C1 (stereo not drawn)  0.752%
31. Cc1ccc(NC(=O)CN(C)C(=O)c2ccc(Br)o2)cc1  0.545%
32. COC(=O)c1c(-c2ccsc2)oc2ccc(-c3cc(OC)c(OC)c(OC)c3)cc12  0.511%
33. COCCN1C=C2C(=O)C(C)(OC(=O)C3CCCC3)C(=O)C=C2C=C1c1ccsc1 (stereo not drawn)  0.381%
34. O=C(NCCS(=O)(=O)NCc1ccc(F)cc1)c1ccccc1  0.252%
35. CN(C)S(=O)(=O)c1ccc(N2CCCC2)c(C(=O)Nc2ccc(Br)cc2F)c1  0.082%
36. Cc1ccc(CSCC(=O)N(C)CC(=O)Nc2cccc(F)c2)cc1  -0.103%
37. CC12CCC(=O)N1C(C(=O)NCCN1C(=O)S/C(=C\c3ccccc3F)C1=O)CS2 (stereo not drawn)  -0.188%
38. O=C(Nc1cccnc1)c1cccc(S(=O)(=O)N2CCCC2)c1  -0.574%
39. COc1ccc(OC)c(S(=O)(=O)N2CCCC(C(=O)N3CCC(C(N)=O)CC3)C2)c1 (stereo not drawn)  -0.699%
40. CN1CCN(C2Cc3ccc(Cl)cc3Sc3ccc(F)cc32)CC1 (stereo not drawn)  -0.795%
41. CCC(=O)N1CCc2cc(Br)c(S(=O)(=O)NCCN3CCCCC3CC)cc21 (stereo not drawn)  -1.08%
42. COc1ccc(S(=O)(=O)N2CCCCCC2)cc1C(=O)N(C)Cc1cccc(OC)c1OC  -1.36%
43. OCCCNc1nc(-c2ccccc2)c2cc(Cl)ccc2n1  -1.41%
44. O=C(Nc1cccc(-c2cccc(Cl)c2)c1)C1CCN(C2CCC2)CC1  -1.45%
45. C=CCN1C=C2C(=O)C(C)(OC(=O)CCc3ccccc3)C(=O)C=C2C=C1c1ccc(C#N)cc1 (stereo not drawn)  -1.82%
46. COC(=O)c1ccc(OCC(O)CN(CCO)CC(O)Cn2ccc3ccccc32)cc1 (stereo not drawn)  -1.93%
47. Cc1cccc(C(=O)NCc2nnc(SC(C)C(=O)Nc3nnc(C)s3)n2C)c1 (stereo not drawn)  -1.96%
48. O=C(NCC(=O)N1CCCC(C(F)(F)F)C1)c1ccccc1F (stereo not drawn)  -2.16%
49. COc1cc(/C=N/NC(=O)c2ccc(N3CCCC3=O)cc2)ccc1O  -2.17%
50. CCOC(=O)N1CCN(C(=O)CSc2nc(=O)n3cccc(C)c3n2)CC1  -2.47%
51. O=C(NNC(=O)c1ccc(-c2ccccc2)cc1)Nc1ccccc1  -2.47%
52. Cc1ccc(S(=O)(=O)CC(=O)Nc2nnc(C)s2)cc1  -2.63%
53. CC(C)(C)Oc1ccccc1Nc1nc(NCCO)nc(N2CCCC2)n1  -2.91%
54. Cc1ccc(N2CC(C(=O)N3CCC4(CC3)CC(=O)c3ccccc3O4)CC2=O)cc1C (stereo not drawn)  -2.92%
55. Cn1cccc1C(=O)NNC(=O)COc1ccc(Br)cc1  -3.17%
56. NS(=O)(=O)c1ccc(CCNC(=O)CN2C(=O)c3ccccc3S2(=O)=O)cc1  -3.35%
57. COc1ccc(-c2nnc(SCC(=O)Nc3cccnc3Cl)n2C)cc1  -3.85%
58. COc1ccccc1NC(=O)C(C)OC(=O)CC1CCCC1 (stereo not drawn)  -4.1%
59. CC(Oc1ccc(F)cc1)C(=O)Nc1cc(S(=O)(=O)N2CCOCC2)ccc1N1CCN(C)CC1 (stereo not drawn)  -4.5%
60. COc1ccc(Cn2c(=O)sc3ccccc32)cc1OC  -4.6%
61. CCCNC(=O)c1ccc(N2CCC3(CC2)CC(c2cccc(Br)c2)=NO3)c(NC(=O)c2ccco2)c1  -5.02%
62. COc1cccc(OCC(=O)NNC(=O)c2cnccn2)c1  -5.69%
63. Cc1ccc(-n2c(C)cc(C(=O)CN3C(=O)C(=O)N(C4CCCC4)C3=O)c2C)cc1  -6.89%
64. CCCNC(=O)CCn1cc(-c2ccc(OC)cc2)nc1CCN  -7.76%
65. CCN(CC)CCNC(=O)CCCCCn1c(=O)[nH]c2cc(C(=O)OC)ccc2c1=O  -8.49%
66. Cc1nn(C)c(C)c1NS(=O)(=O)c1ccc(OC(F)(F)F)cc1  -8.93%
67. CC(C)n1cnc2c(Nc3cccc(Cl)c3)nc(N(CCO)CCCO)nc21  -11.1%
68. Cc1cccc(NC(=O)c2nc[nH]c2C(=O)NCC(=O)OCc2ccccc2)c1  -13.1%
69. COc1cc(/C=N/NC(=O)c2cc(C)n(-c3ccc(F)cc3)c2C)cc(OC)c1O  -15.3%
70. O=C(NCc1ccccc1)c1onc(CSc2ccncc2)c1C(=O)NCc1ccccc1  -22.7%
71. O=[N+]([O-])c1cccc(C=NN=Cc2ccccc2O)c1  -25.2%
72. CC1(C)O[C@@H]2CC3C4C[C@H](F)C5=CC(=O)C=CC5(C)C4C(O)CC3(C)[C@]2(C(=O)CO)O1 (stereo partly drawn)  -32.3%

For `CCN1CCN(C(c2cccnc2)c2cc(Cl)c3cccnc3c2O)CC1` (stereo not drawn), the activity change, negative = inhibition was -81.5% (active).
For `OCCCNc1nccc(-c2cc(Nc3cccc(Cl)c3)ncn2)n1`, the activity change, negative = inhibition was -63.5% (active).
In the case of `O=C(Nc1cccnc1)c1noc2c1CCCCC2`, the activity change, negative = inhibition is reported as -52.6% (active).
With `COc1ccc(C(=O)NNC(=O)c2cnccn2)cc1[N+](=O)[O-]` the activity change, negative = inhibition was -85.3% (active).
In the case of `O=S(=O)(Nc1ccc(O)c2ccccc12)c1ccc(OC(F)(F)F)cc1`, the activity change, negative = inhibition is reported as -59.7% (active).
In the case of `Cc1cc(C(=O)COC(=O)C2CC2)c(C)n1-c1ccc(F)cc1`, the activity change, negative = inhibition is reported as -71.9% (active).
For `CCN(CCCNC(=O)CCn1c(=O)[nH]c2ccsc2c1=O)c1ccccc1`, the activity change, negative = inhibition was -61.9% (active).
For `CC1(OC(=O)CCc2ccccc2)C(=O)C=C2C=C(c3ccc(C#N)cc3)N(CCc3ccccn3)C=C2C1=O` (stereo not drawn), the activity change, negative = inhibition was -80.1% (active).
For `O=c1oc2ccccc2cc1-c1cn(-c2ccccc2)c(=S)[nH]1`, the activity change, negative = inhibition was -88.1% (active).
In the case of `CCn1cc(CN2CCC(C(=O)Nc3cccc(-c4cccc(Cl)c4)c3)CC2)c(C)n1`, the activity change, negative = inhibition is reported as -68.5% (active).
In the case of `Cc1ccc(CS(=O)(=O)c2ncc(Cl)c(C(=O)Nc3nnc(C)s3)n2)cc1`, the activity change, negative = inhibition is reported as -63.4% (active).
In the case of `Cc1cccc(NC(=O)c2nc(S(=O)(=O)Cc3ccccc3)ncc2Cl)c1`, the activity change, negative = inhibition is reported as -83.8% (active).
For `COc1ccc(CCNCC(O)Cn2ccc3ccccc32)cc1OC` (stereo not drawn), the activity change, negative = inhibition was -87.6% (active).
In the case of `COc1ccccc1NC(=O)[C@H](COCc1ccccc1)NC(=O)OC(C)(C)C`, the activity change, negative = inhibition is reported as -65.5% (active).
For `COc1ccc(C(=O)Nc2ccccc2C(=O)N/N=C/c2ccc(O)c(OC)c2)cc1`, the activity change, negative = inhibition was -88.5% (active).
With `Cc1ccc(CSCC(=O)N(C)CC(=O)Nc2ccc(C)cc2)cc1` the activity change, negative = inhibition was -72.3% (active).

Reference: PubChem BioAssay AID2098 (Broad Institute, 2009)
